The source made the active and inactive calls. How the calls were made is not given here.

The values that follow come from PubChem BioAssay.

The assay has as its system Aerobactin synthetase IucA (Klebsiella pneumoniae hvKP1). Briefly: IucA enzyme inhibition, primary screen, biochemical, Spectrum library (AID 1346200).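 Further: 100% = wells without compound and 0% = wells lacking enzyme.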 The settings on record: malachite green pyrophosphate, A620, at 8 µM, hits give low values.
Consider `CC12CCC3C(CC3(C)C)C(C)(CCC1=O)O2` (centres undefined), for which the activity remaining is 119% (inactive).

As to `C#C[C@]1(O)CCC2C3CCc4cc(OC)ccc4C3CC[C@@]21C` (some centres undefined), the activity remaining is 116% (inactive).

With `COc1ccc2c(c1)OCc1c-2oc2cc(OC)ccc12`, the activity remaining was 90.7% (inactive).

Turning to `Cc1cc(O)c(C=O)c2c1C(=O)Oc1c(COC(=O)/C=C/C(=O)O)c(O)c(C(=O)O)c(C)c1O2`, the activity remaining is 93.9% (inactive).

Regarding `C=C1C[C@]23C[C@@]1(O)CC[C@H]2[C@@]12C=C[C@H](O)C(C)(C(=O)O1)[C@H]2[C@@H]3C(=O)O`, the activity remaining is 121% (inactive).

`COc1cc(OC)c2c(OC)c(-c3ccc4c(c3)OCO4)c(=O)oc2c1`: the activity remaining was 95.4% (inactive).

With `NC[C@@H]1O[C@H](O[C@@H]2[C@@H](CO)OC(O[C@@H]3[C@@H](O)[C@H](N)C[C@H](N)[C@H]3O[C@H]3O[C@H](CO)[C@@H](O)[C@H](O)[C@H]3N)[C@@H]2O)[C@H](N)[C@@H](O)[C@@H]1O` (some centres undefined), the activity remaining was 97.1% (inactive).

Consider `O=C(O)c1cc(O)c2c(c1)[C@@H]([C@H]1c3cc(C(=O)O)cc(O)c3C(=O)c3c(O[C@H]4O[C@H](CO)[C@@H](O)[C@H](O)[C@H]4O)cccc31)c1cccc(O[C@H]3O[C@H](CO)[C@@H](O)[C@H](O)[C@H]3O)c1C2=O`, for which the activity remaining is 98.9% (inactive).

As to `C=C1CCC(OC(C)=O)/C(C)=C/C[C@@H]2[C@@H]1CC2(C)C` (some centres undefined), the activity remaining is 103% (inactive).

In the case of `COc1cc(O)c(C(C)=O)c(OC)c1`, the activity remaining was 104% (inactive).

In the case of `CC[C@]1(O)CC2CN(CCc3c([nH]c4ccccc34)[C@@](C(=O)OC)(c3cc4c(cc3OC)N(C)[C@H]3[C@@](O)(C(=O)OC)[C@H](OC(C)=O)[C@]5(CC)C=CCN6CC[C@]43[C@@H]65)C2)C1` (some centres undefined), the activity remaining is 126% (inactive).

Consider `CC(=O)c1c(O)c(C)c(O)c2c1OC1=CC(=O)C(C(C)=O)C(=O)C12C` (centres undefined), for which the activity remaining is 94.6% (inactive).

Turning to `COC(=O)c1c(C)cc(OC)cc1O`, the activity remaining was 98.9% (inactive).

With `CC1=C(CCC(=O)O)c2cc3nc(cc4[nH]c(cc5[nH]c(cc1n2)c(C)c5C(C)O)c(C)c4C(C)O)C(C)=C3CCC(=O)O` (centres undefined), the activity remaining is 107% (inactive).

For `CCC(=O)O[C@H]1[C@H](O[C@@H]2[C@@H](C)[C@H](O[C@H]3C[C@@](C)(OC)[C@@H](O)[C@H](C)O3)[C@@H](C)C(=O)O[C@H](CC)[C@@](C)(O)[C@H](O)[C@@H](C)C(=O)[C@H](C)C[C@@]2(C)O)O[C@H](C)C[C@@H]1N(C)C`, the activity remaining is 121% (inactive).

For the compound `CN(C)CC/C=C1\c2ccccc2Sc2ccc(Cl)cc21`, the activity remaining was 110% (inactive).

In the case of `CC1(C)C(=O)[C@@H]2C[C@@]3(O)C4=CC(=O)O[C@@H](c5ccoc5)[C@]4(C)CCC3C(C)(C2=O)[C@H]1CC(=O)O` (some centres undefined), the activity remaining was 98.2% (inactive).

As for `CC(=O)/C=C\[C@@H]1[C@@]2(C)CCCC(C)(C)C2CC[C@@]1(C)O` (some centres undefined), the activity remaining is 95.5% (inactive).

On to `Nc1ccccc1C(=O)CC(N)C(=O)O` (centres undefined), for which the activity remaining was 118% (inactive).

As for `CC1=CC2C(CC1=O)C(C)=CCC2C(C)C` (centres undefined), the activity remaining is 104% (inactive).

Consider `CCCC(=O)Nc1ncnc2c1ncn2C1O[C@@H]2COP(=O)(O)O[C@H]2[C@H]1OC(=O)CCC` (some centres undefined), for which the activity remaining is 107% (inactive).

As for `Cc1ccc(C(C)C)cc2c(C)ccc1-2`, the activity remaining is 121% (inactive).

Take `COc1ccc2c(c1)O[C@H]1c3ccc(OC)cc3OC[C@@H]21`: the activity remaining was 122% (inactive).

In the case of `C=C[C@H]1CN2CC[C@H]1C[C@@H]2[C@H](O)c1ccnc2ccc(OC)cc12`, the activity remaining was 112% (inactive).

For the compound `CCCCC1=NC2(CCCC2)C(=O)N1Cc1ccc(-c2ccccc2-c2nn[nH]n2)cc1`, the activity remaining was 121% (inactive).

As to `N[C@@H]1[C@@H](O[C@@H]2O[C@H](C(=O)O)[C@@H](O)[C@H](O)[C@H]2O)[C@@H](O)[C@@H](CO)O[C@@H]1O`, the activity remaining is 100% (inactive).

On to `CC(CCC(=O)O)[C@H]1CCC2C3CC[C@@H]4C[C@H](O)CC[C@]4(C)C3C[C@H](O)[C@@]21C` (some centres undefined), for which the activity remaining is 116% (inactive).

For `OC1=Cc2c(O)cc(O)cc2OC1(O)c1ccc(O)c(O)c1` (centres undefined), the activity remaining was 81.3% (inactive).

Consider `O=C(Cc1ccccc1)NO`, for which the activity remaining was 109% (inactive).

On to `C/C(=C\CO)CC[C@H](C)CCC[C@H](C)CCCC(C)C`, for which the activity remaining is 121% (inactive).

For the compound `CC[C@@H](CO)NCCN[C@@H](CC)CO`, the activity remaining is 102% (inactive).

In the case of `COC1C(O)C(O)C(O)[C@@H](O)C1O` (some centres undefined), the activity remaining was 106% (inactive).

Take `CN1CCC(OC(c2ccccc2)c2ccccc2)CC1`: the activity remaining is 108% (inactive).

In the case of `CC1(C)C(=O)C=C[C@@]2(C)C1CC(=O)[C@]1(C)C2CC[C@@]2(C)[C@H](c3ccoc3)OC(=O)[C@H]3O[C@]321` (some centres undefined), the activity remaining was 116% (inactive).
